# Screening data from PubChem.
# Only some compounds are listed: those with a hit (about 3.3% of all), similar ones and a draw of the others.
# 12-hLO inh: inhibitors of human 12-lipoxygenase (ALOX12); 0.12% of 150,000 active; AID 1452; purified 12-hLO, xylenol orange hydroperoxide absorbance; P18054; Potency, µM (top dose mostly 57.1 µM), for the others: at the highest dose activity change, negative = inhibition, most hits filed as inhibitors; further: potency means the concentration at half of the fitted maximal effect; on the % scale 0 is the no-effect control and ±100 the full control effect; nearly all actives have a fitted effect of over 55% in size
#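 Purified human 12hLO (150 nM final) was preincubated with compounds for 15 min at room temperature in 25 mM Hepes pH 7.0, 0.01% Triton X-100, then reacted with 40 uM arachidonic acid for 30 min. Hydroperoxide was detected with ferrous iron/xylenol orange.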
# IMPase inh: cell-permeable inhibitors of inositol monophosphatase (IMPase) | 120,000 tested, under 10 active | inhibition (IP1 accumulation), % at 46.1 µM | P97697 | CHO-M1 cells, IP1 accumulation, HTRF TR-FRET ratio | AID 901; active means well fitted curve in the direction sought with a large enough effect in the signal ratio, not every such curve was filed as active; inconclusive means small, poorly fitted or top-dose-only effect, or a change in a side signal; inactive means no such curve, though single readings can be large or run the other way; the % refers to the signal ratio;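 further: cells stimulated with carbachol in lithium chloride buffer; plate controls were DMSO basal wells for no effect and reference inhibitor wells for full effect; higher means more IMPase inhibition seen as more IP1 and lower FRET ratio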
# Target sequence (P97697 whole entry, looked up): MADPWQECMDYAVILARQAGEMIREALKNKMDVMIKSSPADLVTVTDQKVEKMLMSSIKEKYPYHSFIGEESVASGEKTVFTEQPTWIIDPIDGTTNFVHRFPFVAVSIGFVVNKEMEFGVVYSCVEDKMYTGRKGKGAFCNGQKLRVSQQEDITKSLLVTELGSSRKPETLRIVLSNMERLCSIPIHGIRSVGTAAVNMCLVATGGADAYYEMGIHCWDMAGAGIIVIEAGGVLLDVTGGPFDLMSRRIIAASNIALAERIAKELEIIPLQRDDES
#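 CHO-M1, 2000 cells/well, cultured 16–30 h; cpd up to 46 uM; carbachol (50 uM solution, stimulation buffer w/ 50 mM LiCl, pH 7.4), 30 min 37C; IP-One TR-FRET, 10 min RT; Ex 320/Em 665, 620; Hill-fit AC50.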
# HTT aggregate: mutant huntingtin aggregation inhibition. AID 1688. 1.1% of 220,000 active. PC12 HttQ103-GFP aggregates, Acumen cytometry, 40 h. Potency, µM (doses to about 46.1 µM), without a hit: top-dose activity change, negative = inhibition, most hits filed as inhibitors; further: potency means the concentration at half of the fitted maximal effect; on the % scale 0 is the no-effect control and ±100 the full control effect; nearly all actives have a fitted effect of over 60% in size
#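 Inducible Q103 Huntingtin exon 1–GFP PC12 line, 1500 cells/well in phenol red free DMEM with 5% equine and 5% calf serum. Tebufenozide 100 nM induced expression; compounds titrated; aggregates quantified by cytometry.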
# PNC inhibitor: inhibitors of perinucleolar compartment assembly. PC3M PTB-GFP, PNC prevalence imaging, 16 h; hits give low values. activity change (PNC), negative = inhibition, % at 10 µM. 3.1% of 140,000 active. AID 2417;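 active means readout at or below -70, meaning at least 70% loss of cells showing the perinucleolar compartment, a nuclear body marking cancer cells; inconclusive means readout between -30 and a set limit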;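 further: plate controls were DMSO wells for no effect and camptothecin positive control wells for full effect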
#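 PC3M cells stably expressing PTB-GFP, 750–1000 cells/well, treated 16 h at 37 °C with compound (23 nl of library stock), in duplicate. After paraformaldehyde fixation and Hoechst stain, imaged at 20x; PNC prevalence scored by image analysis.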
# NPSR antagonist: neuropeptide S receptor (human) antagonism, cAMP | CHO-NPSR cells, cAMP TR-FRET, antagonist mode | Potency, µM (highest dose often 38.3 µM), without a hit: top-dose activity change, negative = inhibition, most hits filed as inhibitors | AID 1461 | Q6W5P4 | 1% of 220,000 active; further: potency means the concentration at half of the fitted maximal effect; on the % scale 0 is the no-effect control and ±100 the full control effect; nearly all actives have a fitted effect of over 50% in size
# HTT cytoprotect: Huntington cell model cytoprotection by ATP luminescence; PC12 HTT-Q103 induced, cytoprotection, ATP luminescence, 40 h; Potency, µM (top dose mostly 56.4 µM), for the others: cytoprotection (ATP increase), hits mostly activators; 0.14% of 230,000 active; AID 1471; further: potency means the concentration at half of the fitted maximal effect; % of control where 0% means no effect; nearly all actives have a fitted effect of over 45% in size
#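 Readout: ATPlite luminescence (ATP level). Model: stable PC12, inducible Htt exon1 Q103-GFP. Inducer: tebufenozide, 100 nM final. Compounds: dose series. No G418 in medium.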
# * = called active by the depositor; u = inconclusive; x = no result shown; [ ] = another dose, or the depositor's remark. Unless noted, the call rests on the fitted dose curve; in most records, active means well fitted curve in the direction sought with a large enough effect; inconclusive means small, poorly fitted or top-dose-only effect, or another doubt; inactive means no such curve, though single readings can be large; an effect the other way counts as inactive or inconclusive.
SMILES,12-hLO inh,IMPase inh,HTT aggregate,PNC inhibitor,NPSR antagonist,HTT cytoprotect
O=C(/C=C/c1ccccc1)NC(NC(=S)Nc1cc(Cl)ccc1Cl)C(Cl)(Cl)Cl (stereo not drawn),1%,4,2.8µM*,-14,-13%[46.1 µM],-31%
CCCN(CCC)C1=CC(=[N+]2CCCC2)CC(C)(C)C1,1%,x,11µM*,u,2%,34%[0.074 µM]
c1ccc(CSc2ccc(-c3cccs3)nn2)nc1,x,x,0.032µM*,x,17%,-94%
COC(=O)Nc1nc(C)c(C(=O)c2ccccc2)s1,-1%,-3,-29%,u,6%[46.1 µM],-50%
CCOc1ccccc1NC(=S)Nc1ncccc1C,20µM*,3,u,14,-30%[46.1 µM],23%[10 µM]
Cc1c(NC(=O)c2ccc(Cl)nc2)cccc1-c1nc2cccnc2s1,x,x,-11%[9.22 µM],x,-28%,8%[10 µM]
N#Cc1c(NC(=O)/C=C/c2ccco2)sc2c1CCCC2,-15%,-8,13%,-112*,6%,-82%[10 µM]
CCOC(=O)C1CCCN(C(=O)c2cnn3c(C(F)F)cc(-c4ccc(C)cc4)nc23)C1 (stereo not drawn),-3%,5,-17%,-107*,u,u
Cc1cccc(NC(=O)CSc2nc3ccccc3nc2N2CCC(C)CC2)c1,x,1,x,x,x,x
Clc1ccc(-n2cc(COCc3ccccc3)nn2)cc1,x,x,6%,x,-9%,-1%[10 µM]
Cc1ccc(/C=C/C(=O)c2ccccc(=O)c2O)c(C)c1,u,x,u,u,-18%,x
COc1ccc(-c2cc(C(F)(F)F)nc(SCC(=O)Nc3ccc(C(C)=O)cc3)n2)cc1,x,3,x,x,x,x
Cn1cccc1C(=O)NC(=O)COC(=O)CNC(=O)CNC(=O)c1ccc(Cl)cc1Cl,x,x,5%,x,-11%,-29%
COc1ccc(CCn2c(Br)nc3c2c(=O)[nH]c(=O)n3C)cc1,2%,-1,1%,-82*,-1%[46.1 µM],-12%
Cc1ccc(NS(=O)(=O)c2ccc(OCC(=O)NCc3ccco3)cc2)cc1,-4%,3,2%,25,0%[46.1 µM],-13%[0.074 µM]
CC(C)(C)c1ccc(OCc2ccc(C(=O)N/N=C/c3ccc(O)c(O)c3)cc2)cc1,x,x,u,x,13µM*,-143%
CN(C)CCCN(CCCNC(=O)/C=N/O)Cc1ccccc1,0%,-3,35µM*,u,28%,37%[10 µM]
CN1CCN(C(CC(=O)Nc2cccc(O)c2)C(=O)O)CC1 (stereo not drawn),x,x,-5%,x,17%,-19%
